A short description of experiment [1]: Quantitative high throughput screen for delayed death inhibitors of the malarial parasite plastid, 96 hour incubation (AID 488745). Also: nearly all actives have a fitted effect of over 70% in size. Also: potency is read from the fitted curve at half-maximal effect. Summed up:
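Readout is firefly luciferase luminescence from an integrated reporter in P. falciparum; lower signal marks inhibited growth. Cultures at 2% hematocrit and 0.1% parasitemia were treated with compound across two generations (96 h, 37 C, 5% CO2).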

The nature of experiment [2]: Quantitative high throughput screen for delayed death inhibitors of the malarial parasite plastid, 48 hour incubation (AID 488752). Also: nearly all actives have a fitted effect of over 65% in size. Also: potency is read from the fitted curve at half-maximal effect. Summed up:
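First, compound was pinned into RPMI 1640 medium containing 0.5% Albumax. Next, reporter-parasite-infected erythrocytes were added to 2% hematocrit and 0.1% parasitemia. After 48 h at 37 C under 5% CO2, luciferase detection reagent was added and luminescence read.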

The target in experiment [3] is Thioredoxin reductase 1, cytoplasmic (Rattus norvegicus) (UniProt O89049). As to the kind of experiment: qHTS Assay for Substrates of Mammalian Selenoprotein Thioredoxin Reductase 1 (TrxR1) (AID 488772).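 Also: series mostly up to about 57 µM; a drop in NADPH fluorescence below the no-compound background marks a TrxR1 substrate.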 Summed up: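 In this dual-purpose format, potential substrates are identified from the first fluorescence read after selenite addition, not from the 8-minute delta. Rat enzyme is preincubated with NADPH and then with compound at ~22 deg C.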

Experiment [4] has the same target. As to the kind of experiment: qHTS Assay for Inhibitors of Mammalian Selenoprotein Thioredoxin Reductase 1 (TrxR1) (AID 488773).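 Also: drop in NADPH fluorescence over an 8 min run after selenite addition; series mostly up to about 57 µM; nearly all actives have a fitted effect of over 40% in size.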 The conditions noted are these: Potency: inhibition. Summed up: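 Inhibition is scored from the loss of NADPH fluorescence between first and last reads of an 8-min kinetic run. Selenite (400 uM) was the substrate, added after 15 min compound preincubation at room temperature.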
(In general: In qHTS, concentration-response curves come from the screen itself.)

In experiment [5] the target is Flap endonuclease 1 (Homo sapiens) (UniProt P39748). As to the kind of experiment: qHTS Validation Assay for the Inhibitors of Human Flap endonuclease 1 (FEN1) (AID 488816). Also: potency is read from the fitted curve at half-maximal effect. The method in brief:
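Enzyme reagent 10 nM; cpds pinned; 15 min RT preinc.; substrate 50 nM final; reads t=0 and 15 min; no-enzyme buffer wells as neg. control; normalized data, 4-parameter Hill fit.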

Experiment [6] addresses Chromobox protein homolog 1 (Homo sapiens) (UniProt P83916). As to the kind of experiment: qHTS Validation Assay for Inhibitors of HP1-beta Chromodomain Interactions with Methylated Histone Tails (AID 488953). Also: nearly all actives have a fitted effect of over 50% in size. Also: potency is read from the fitted curve at half-maximal effect. Summed up: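 Disruption of preformed HP1-beta:H3K9me3 peptide complexes (both 50 nM, PBS pH 7.4 with 0.01% Tween-20) is measured by AlphaScreen after 30 min compound exposure at room temperature, using streptavidin donor and nickel chelate acceptor beads at 10 ug/mL final.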

The target in experiment [7] is Methanococcus maripaludis chaperonin (MmCpn) (UniProt Q6LX38). The experiment is described as follows: High-Throughput Screening for Modulators of Cytosolic Chaperonin Activity: MmCpn Primary Screen (AID 488978).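 Also: 50 nM MmCpn enzyme hydrolysing 30 µM ATP at 37 °C.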 Summed up: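 Measures ATPase turnover of the M. maripaludis chaperonin (50 nM final) against 30 uM ATP over 10 min at 37C, with compound added 5 min beforehand at room temperature. ADP is quantified by HTRF immunodetection.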

Experiment [8] deals with Transient receptor potential cation channel subfamily V member 1 (Homo sapiens) (UniProt Q8NER1). The experiment is described as follows: HTS Assay for Compounds that Act as Enhancers of the Vanilloid Receptor 1 (AID 488979). The method in brief: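 TRPV1 cells loaded with Fluo-8 calcium dye; compound added and Ca2+ signal (ex 480/em 520 nm) followed 3 min, then capsaicin at EC20 added and read 2 more min to detect enhancement.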

Experiment [9] deals with M-phase phosphoprotein 8 (Homo sapiens) (UniProt Q99549). As to the kind of experiment: qHTS Validation Assay for Inhibitors for MPP8 Chromodomain Interactions with Methylated Histone Tails (AID 488949).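 Also: AlphaScreen signal from MPP8 chromodomain bound to biotinylated H3K9me3 peptide; top concentration of the series differs between compounds; nearly all actives have a fitted effect of over 55% in size.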 The method in brief:
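Disruption of the preformed MPP8–trimethyl-H3K9 peptide complex (both 50 nM, 30 min, RT) is measured after 30 min compound exposure, using AlphaScreen proximity beads; aurintricarboxylic acid titration serves as plate control.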

Records with an inconclusive call do not appear. Activity calls are given as the source filed them. Calls follow the shape of the dose curve; as a rule, active = well fitted curve in the direction sought with a large enough effect; inconclusive = small, poorly fitted or top-dose-only effect, or another doubt; inactive = no such curve, though single readings can be large; an effect the other way counts as inactive or inconclusive.

In PubChem BioAssay (NCATS) one finds Potency and outcome data, which are given here for 28 molecules.

Chromobox protein homolog 1 (Homo sapiens), sequence (P83916 whole entry, looked up): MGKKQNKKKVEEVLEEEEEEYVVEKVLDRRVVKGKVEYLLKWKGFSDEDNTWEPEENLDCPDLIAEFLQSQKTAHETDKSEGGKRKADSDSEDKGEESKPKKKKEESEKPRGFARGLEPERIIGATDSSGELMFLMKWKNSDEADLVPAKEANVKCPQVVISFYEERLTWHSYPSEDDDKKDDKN
Flap endonuclease 1 (Homo sapiens), sequence (P39748 whole entry, looked up): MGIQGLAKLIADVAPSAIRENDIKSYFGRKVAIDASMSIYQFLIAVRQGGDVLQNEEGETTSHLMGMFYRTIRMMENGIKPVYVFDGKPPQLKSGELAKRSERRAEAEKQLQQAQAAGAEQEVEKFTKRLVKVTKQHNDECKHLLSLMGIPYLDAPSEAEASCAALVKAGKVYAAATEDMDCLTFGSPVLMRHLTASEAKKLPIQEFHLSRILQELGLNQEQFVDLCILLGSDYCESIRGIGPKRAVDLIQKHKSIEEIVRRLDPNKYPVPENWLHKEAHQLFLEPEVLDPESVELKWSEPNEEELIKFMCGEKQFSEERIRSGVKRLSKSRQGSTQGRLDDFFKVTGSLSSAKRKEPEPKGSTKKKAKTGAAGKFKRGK
M-phase phosphoprotein 8 (Homo sapiens), sequence (Q99549 whole entry, looked up): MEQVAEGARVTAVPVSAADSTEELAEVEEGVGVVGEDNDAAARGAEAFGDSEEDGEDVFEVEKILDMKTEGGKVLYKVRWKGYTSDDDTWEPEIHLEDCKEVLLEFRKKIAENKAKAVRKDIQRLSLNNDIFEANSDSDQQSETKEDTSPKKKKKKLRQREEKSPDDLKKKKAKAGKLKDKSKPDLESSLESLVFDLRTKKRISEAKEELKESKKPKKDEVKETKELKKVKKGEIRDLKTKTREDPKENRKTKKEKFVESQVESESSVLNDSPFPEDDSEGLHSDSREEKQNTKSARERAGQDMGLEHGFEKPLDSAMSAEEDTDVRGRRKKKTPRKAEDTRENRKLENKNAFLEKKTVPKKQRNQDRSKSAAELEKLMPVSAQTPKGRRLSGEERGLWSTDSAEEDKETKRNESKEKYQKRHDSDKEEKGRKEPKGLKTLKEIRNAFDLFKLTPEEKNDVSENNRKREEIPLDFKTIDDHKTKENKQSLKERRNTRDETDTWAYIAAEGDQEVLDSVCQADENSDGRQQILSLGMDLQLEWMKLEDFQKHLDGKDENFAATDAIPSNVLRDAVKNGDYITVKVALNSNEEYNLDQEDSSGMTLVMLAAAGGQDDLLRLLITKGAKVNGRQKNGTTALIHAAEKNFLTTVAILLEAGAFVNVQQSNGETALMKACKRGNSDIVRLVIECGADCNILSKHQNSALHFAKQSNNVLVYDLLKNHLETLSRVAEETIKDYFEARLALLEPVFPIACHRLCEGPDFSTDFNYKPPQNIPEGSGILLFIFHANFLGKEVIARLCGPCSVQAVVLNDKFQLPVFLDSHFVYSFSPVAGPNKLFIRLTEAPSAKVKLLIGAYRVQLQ
Methanococcus maripaludis chaperonin (MmCpn), sequence (Q6LX38 1-543): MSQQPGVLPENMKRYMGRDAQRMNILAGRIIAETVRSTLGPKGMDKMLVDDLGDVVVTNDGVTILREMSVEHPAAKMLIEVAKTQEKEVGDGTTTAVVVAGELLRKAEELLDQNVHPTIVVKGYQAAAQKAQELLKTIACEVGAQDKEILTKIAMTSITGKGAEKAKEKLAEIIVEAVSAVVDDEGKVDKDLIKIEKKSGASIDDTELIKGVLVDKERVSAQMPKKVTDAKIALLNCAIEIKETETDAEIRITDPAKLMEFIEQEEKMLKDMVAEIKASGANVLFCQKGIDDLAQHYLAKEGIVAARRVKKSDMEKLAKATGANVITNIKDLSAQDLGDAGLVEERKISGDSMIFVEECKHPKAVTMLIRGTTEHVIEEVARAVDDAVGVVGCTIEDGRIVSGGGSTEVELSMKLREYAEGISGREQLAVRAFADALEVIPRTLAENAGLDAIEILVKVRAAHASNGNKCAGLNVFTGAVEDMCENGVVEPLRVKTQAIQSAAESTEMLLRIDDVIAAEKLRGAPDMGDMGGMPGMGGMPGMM
Transient receptor potential cation channel subfamily V member 1 (Homo sapiens), sequence (Q8NER1 whole entry, looked up): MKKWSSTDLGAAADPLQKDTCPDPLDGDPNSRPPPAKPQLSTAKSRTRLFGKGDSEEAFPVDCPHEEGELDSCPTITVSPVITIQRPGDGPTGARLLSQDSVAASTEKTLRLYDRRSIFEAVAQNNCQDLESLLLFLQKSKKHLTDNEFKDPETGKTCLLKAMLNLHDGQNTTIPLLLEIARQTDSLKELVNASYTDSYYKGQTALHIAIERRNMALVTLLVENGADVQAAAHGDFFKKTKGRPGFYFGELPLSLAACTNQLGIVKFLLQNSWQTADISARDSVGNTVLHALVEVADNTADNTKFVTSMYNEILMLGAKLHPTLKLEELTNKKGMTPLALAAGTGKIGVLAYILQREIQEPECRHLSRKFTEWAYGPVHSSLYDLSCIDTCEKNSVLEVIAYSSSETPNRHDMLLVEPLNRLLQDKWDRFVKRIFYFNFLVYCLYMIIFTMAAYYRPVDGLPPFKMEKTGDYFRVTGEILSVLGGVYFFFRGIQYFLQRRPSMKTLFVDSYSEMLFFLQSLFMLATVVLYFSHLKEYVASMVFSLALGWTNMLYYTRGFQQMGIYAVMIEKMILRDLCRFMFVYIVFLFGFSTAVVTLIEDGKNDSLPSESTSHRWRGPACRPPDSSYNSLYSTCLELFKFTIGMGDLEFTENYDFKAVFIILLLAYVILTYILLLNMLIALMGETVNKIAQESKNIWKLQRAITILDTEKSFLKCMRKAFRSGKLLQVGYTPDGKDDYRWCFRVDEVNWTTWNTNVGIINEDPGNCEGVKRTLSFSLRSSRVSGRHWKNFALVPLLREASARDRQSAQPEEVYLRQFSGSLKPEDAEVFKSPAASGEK
Thioredoxin reductase 1, cytoplasmic (Rattus norvegicus), sequence (O89049 whole entry, looked up): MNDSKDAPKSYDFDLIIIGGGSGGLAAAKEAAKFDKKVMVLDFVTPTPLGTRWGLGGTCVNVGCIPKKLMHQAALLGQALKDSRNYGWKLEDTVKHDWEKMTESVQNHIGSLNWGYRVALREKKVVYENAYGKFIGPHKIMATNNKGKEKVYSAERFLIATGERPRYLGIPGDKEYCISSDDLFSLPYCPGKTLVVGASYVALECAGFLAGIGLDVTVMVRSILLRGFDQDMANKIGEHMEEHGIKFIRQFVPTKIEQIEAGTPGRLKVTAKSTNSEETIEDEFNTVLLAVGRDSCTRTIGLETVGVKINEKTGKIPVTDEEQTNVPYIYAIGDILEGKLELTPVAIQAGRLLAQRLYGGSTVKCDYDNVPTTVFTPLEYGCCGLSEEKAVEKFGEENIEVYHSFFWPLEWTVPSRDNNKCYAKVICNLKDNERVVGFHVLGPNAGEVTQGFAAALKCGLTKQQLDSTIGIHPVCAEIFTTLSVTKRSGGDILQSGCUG

`Cn1c(=O)c2[nH]c(C3CCCC3)nc2n(C)c1=O`: the Potency result in experiment [1], in [2], in [4], in experiment [5] and in experiment [6] was “inactive” in each case. Moreover, the result in experiment [3], in experiment [7] and in [8] was inactive.
In the case of `NC1(C(=O)O)CCc2cc(C(=O)O)ccc21` (centres undefined), the Potency entry in [1], in experiment [2], in experiment [5], in experiment [9] and in [6] was “inactive” throughout. Further, the result in experiment [3], in [7] and in [8] was inactive.
Consider `O=C(O)C1=CCNCC1`, for which the Potency result in [1], in [2], in [5], in [9] and in experiment [6] was “inactive” throughout. Moreover, the call in [3], in experiment [7] and in experiment [8] was inactive.
For the molecule `CC(C)NCC(O)COc1ccc(CC(N)=O)cc1` (centres undefined), the Potency entry in [1], in experiment [2] and in experiment [6] was “inactive” in each case. Further, the molecule was classed as inactive in [3], in [7] and in experiment [8].
Regarding `O=C(O)C1CCNCC1`, the Potency entry in experiment [1], in experiment [2], in experiment [5], in experiment [9] and in experiment [6] was “inactive” in each case. Moreover, the molecule was classed as inactive in experiment [3], in experiment [7] and in [8].
On to `C=CCn1c(=O)c2c(nc(-c3ccc(S(=O)(=O)O)cc3)n2C)n(C)c1=O`, for which the Potency result in [1], in experiment [2], in experiment [4] and in [9] was “inactive” throughout. Also, the call in experiment [3], in experiment [7] and in [8] was inactive.
`Cc1cccc(C(=O)NCN2CCN(c3ccccc3C#N)CC2)c1`: the Potency result in experiment [1], in experiment [2], in experiment [5], in [9] and in experiment [6] was “inactive” throughout. In addition, the result in [7] and in [8] was inactive.
In the case of `Cc1nc(N=Nc2ccc(S(=O)(=O)O)cc2S(=O)(=O)O)c(COP(=O)(O)O)c(C=O)c1O`, the Potency entry in [1], in [2], in experiment [4], in [5], in experiment [9] and in experiment [6] was “inactive” throughout. Moreover, the call in experiment [7] and in experiment [8] was inactive.
`Cc1nc(N=Nc2ccc(C(=O)O)cc2)c(COP(=O)(O)O)c(C=O)c1O`: the Potency result in [1], in experiment [2] and in experiment [5] was “inactive” each time. The outcome in experiment [3], in [7] and in experiment [8] was inactive. Moreover, the Potency in experiment [6] is 50.1 µM (active).
For `COc1cc(CC(=O)O)ccc1O`, the Potency result in experiment [1], in experiment [2], in experiment [4], in experiment [5] and in experiment [9] was “inactive” in each case. Moreover, the Potency in experiment [6] was 0.006 µM (active). In addition, the outcome in experiment [7] and in experiment [8] was inactive.
`C/C(=C\c1ccc(C(=O)O)cc1)c1ccc2c(c1)C(C)(C)CCC2(C)C`: the Potency entry in experiment [1], in [2], in experiment [5], in experiment [9] and in experiment [6] was “inactive” throughout. The call in experiment [7] and in [8] was inactive.
On to `CN1CCCC1CCOC(C)(c1ccccc1)c1ccc(Cl)cc1` (centres undefined), for which the Potency in experiment [1] is 8.28 µM (active); in experiment [2] it was 10.4 µM (active). Moreover, the molecule was called inactive in experiment [3] and in [7]. Moreover, the Potency result in experiment [4] and in experiment [9] was “inactive” throughout.
As for `N[C@@H](Cc1c[nH]c2ccccc12)C(=O)O`, the Potency entry in experiment [1], in experiment [2], in experiment [5], in [9] and in [6] was “inactive” each time. For the same molecule, the molecule was classed as inactive in experiment [3], in experiment [7] and in experiment [8].
For `Nc1ncnc2c1c(-c1ccc(Oc3ccccc3)cc1)cn2C1CCCC1`, the figures for the Potency in experiment [1] and in experiment [2] were 7.38 µM (active) and 9.28 µM (active), respectively. In addition, the molecule was classed as inactive in experiment [3], in [7] and in experiment [8]. The Potency result in [5] was “inactive”.
For the molecule `CC(=O)[C@H]1CCC2C3CC=C4C[C@@H](OS(=O)(=O)O)CC[C@]4(C)C3CC[C@@]21C` (some centres undefined), the Potency entry in experiment [1], in experiment [2], in [4], in experiment [9] and in experiment [6] was “inactive” in each case. In addition, the molecule was called inactive in [3], in experiment [7] and in [8].
For the molecule `CCCCCCCCCCC/C=C\C(C)(C)/C=C\CCCC(=O)O`, the Potency result in experiment [1], in experiment [2], in experiment [5], in experiment [9] and in experiment [6] was “inactive” throughout. The molecule was called inactive in [3], in experiment [7] and in experiment [8].
On to `NS(=O)(=O)c1cccc2c1c([N+](=O)[O-])cc1nc(O)c(O)nc12`, for which the Potency entry in [1], in [2], in experiment [4], in experiment [5] and in [9] was “inactive” throughout. For the same molecule, the result in [7] and in [8] was inactive.
For the molecule `CNc1ncnc2c1ncn2[C@H]1C[C@H](OP(=O)(O)O)[C@@H](COP(=O)(O)O)O1`, the Potency entry in experiment [1], in experiment [2], in [5] and in [6] was “inactive” throughout. In addition, the molecule was classed as inactive in [3], in experiment [7] and in experiment [8].
Regarding `COc1cc(N)c(Cl)cc1C(=O)OCCN1CCCCC1`, the Potency result in experiment [1], in experiment [2] and in experiment [5] was “inactive” in each case. The outcome in experiment [3], in experiment [7] and in experiment [8] was inactive. In addition, the Potency in experiment [6] was 0.006 µM (active).
For the molecule `NCCC1CCCC(CCN)N1` (centres undefined), the Potency result in experiment [1], in experiment [2], in [4] and in experiment [6] was “inactive” throughout. The molecule was classed as inactive in experiment [7] and in experiment [8].
On to `CCSC(=N)N`, for which the Potency entry in experiment [1], in experiment [2], in experiment [5] and in [9] was “inactive” each time. Further, the outcome in experiment [3], in experiment [7] and in experiment [8] was inactive.
As to `Oc1ccc(Cn2cc[nH]c2=S)cc1`, the Potency result in experiment [1], in experiment [2], in experiment [4] and in [9] was “inactive” in each case. Further, the outcome in experiment [3], in experiment [7] and in experiment [8] was inactive.
On to `Nc1ccc(-c2nc3ccc(-c4nc5ccc(N)cc5[nH]4)cc3[nH]2)cc1`, for which the Potency in experiment [1] is 0.262 µM (active); in experiment [2], 0.415 µM (active); in experiment [5] it was 21.2 µM (active); in experiment [6], 39.8 µM (active). Further, the call in experiment [3] and in [8] was inactive. Besides, in [4], the Potency result was “inactive”.
`C=CC[C@H](N)C(=O)O`: the Potency entry in experiment [1], in experiment [2], in [4], in [5], in experiment [9] and in experiment [6] was “inactive” throughout. Further, the result in experiment [7] and in experiment [8] was inactive.
`CCN(CC)CCOC(=O)c1cc(Cl)c(N)cc1OC`: the Potency entry in experiment [1], in experiment [2], in experiment [5] and in experiment [6] was “inactive” throughout. Further, the outcome in experiment [3], in experiment [7] and in experiment [8] was inactive.
As to `[Li+]`, the Potency entry in experiment [1], in experiment [2], in experiment [9] and in experiment [6] was “inactive” each time. Moreover, the molecule was classed as inactive in experiment [3], in [7] and in experiment [8].
For `O=C(O)C1CN(CCCP(=O)(O)O)CCN1` (centres undefined), the Potency result in experiment [1], in experiment [2], in [5], in experiment [9] and in [6] was “inactive” in each case. Besides, the molecule was classed as inactive in experiment [3], in experiment [7] and in [8].
On to `N[C@@H](CCCC(=O)O)C(=O)O`, for which the Potency result in experiment [1], in [2], in [4], in experiment [5], in experiment [9] and in experiment [6] was “inactive” in each case. The call in experiment [7] and in [8] was inactive.
